The results in this text go back to ChEMBL document CHEMBL1157539, “Thousands of chemical starting points for antimalarial lead identification” (Nature, 2010).

One assay relates to Plasmodium falciparum. The assay can be described thus: GSK_TCMDC: Inhibition of Plasmodium falciparum 3D7 in whole red blood cells, using parasite LDH activity as an index of growth. Test compounds present at 2uM. The assay is classed as functional.
For `COc1ccc(CN(C)CCCOc2ccc(NC(=O)c3cccc4c(=O)c5cccc(C)c5[nH]c34)cc2)cc1OC`, the Inhibition worked out at 96%.
For the compound `COc1ccc(C(=O)N2CCN(c3ccc([N+](=O)[O-])c(NC4CC4)c3)CC2)cc1Br`, the Inhibition is 99%.
The same measure, in the same setting: to `COc1ccc(-c2cc3nc4c(c(NCCCn5ccnc5)n3n2)CCCC4)cc1` belongs 95%.
Same read-out and setting: with `CCOc1ncccc1CN1CCC(N2CCc3cc(NC(=O)c4cc(C)on4)ccc32)C1` (stereo not given) the figure was 89%.
The same measure, in the same setting: with `CC(=O)c1c[nH]c2ccc(/C=C/C(=O)NC3CCC(CCN4CCc5ccc(C#N)cc5CC4)CC3)cc12.Cl` (stereo not given) the figure was 100%; with `COc1ccc(C(=O)Nc2ccc(-c3nc4cc(C)ccc4[nH]3)cc2)cc1OC`, 100%.
The compound `CCN(CC)CCN(Cc1ccc(-c2ccc(C(F)(F)F)cc2)cc1)C(=O)Cn1c(CCc2cc(F)cc(F)c2F)nc(=O)c2ccccc21.O=C(O)C(O)C(O)C(=O)O` displayed an Inhibition of 100%.
Same read-out and setting: with `Cl.O=C(NCCCCN1CCC(O)(c2ccc(Cl)cc2)CC1)c1ccc(Br)cc1` the figure was 82%; with `O=C(/C=C/c1ccc(Cl)c(Cl)c1)NCCC(CN1CCC(c2c[nH]c3ccccc23)CC1)c1ccccc1` (stereo not given), 100%; with `CCCOc1c(CCNCCCCNCCc2ccc3ccccc3c2OCCC)ccc2ccccc12.CS(=O)(=O)O`, 100%.
Still for that read-out and setting: with `Cc1noc(-c2ccc(O)cc2O)c1-c1ccc2c(c1)OCCCO2` the figure was 100%.
The same measure, in the same setting: to `O=C(c1cccc(-c2noc(C(F)(F)F)n2)c1)N1CCN(c2ccncc2)CC1` belongs 90%; to `NC1CCCN(Cc2cccc(-c3ccc(-c4nc5cc(F)ccc5[nH]4)cc3)c2)C1.O=C(O)C(F)(F)F` (stereo not given), 100%; to `CC(C)(C)c1ccc(CN2CCC(CNC(=O)c3cc(-c4ccccc4F)cs3)C2)cc1.O=C(O)C(F)(F)F` (stereo not given), 100%.
Regarding `COc1cccc(NC(=O)Cn2c(C)c(C#N)c3ccccc32)c1`, the Inhibition was 100%.
Same read-out and setting: with `Cc1ccc2nc(-c3ccc(C(=O)NC4CCN(Cc5ccccc5)CC4)cc3)[nH]c2c1C` the figure was 100%; with `O=C(c1cc2cccc([N+](=O)[O-])c2[nH]1)N1CCC(CCN2CCC(c3c[nH]c4ccccc34)CC2)CC1`, 89%.
The same measure, in the same setting: with `Cc1cc(Nc2ccc(Cl)cc2)n2nc(C(F)(F)F)nc2n1` the figure was 97%.
Still for that read-out and setting: to `CC1CN(CC(O)Cn2c3ccc(Br)cc3c3cc(Br)ccc32)CC(C)O1` (stereo not given) belongs 100%.
Turning to `Cc1cc(O)c(CNC2CCCCC2)cc1C.Cl`, the Inhibition is listed as 95%.
On the same count and under the same terms, to `O=C(Nc1cccc(CN2CCN(C(=O)c3cccc(F)c3)CC2)c1)c1ccco1.O=C(O)C(F)(F)F` belongs 88%; to `Oc1ccc(CCNc2nc(N/N=C/c3ccc(Cl)cc3)nc(N3CCNCC3)n2)cc1`, 100%.
On to `Cc1cc(N2CCN(CC3CCN(C)CC3)CC2)nc(Nc2ccc(Cl)cc2)n1`, for which the Inhibition is reported as 99%.
On the same count and under the same terms, to `Cl.c1ccc(Oc2ccc(Nc3ccnc4c(-c5ccccn5)cccc34)cc2)cc1` belongs 100%; to `COCc1nc(-c2ccccc2)nc(N2CCN(C(=O)NC(C)C)CC2)c1Cc1ccccc1F`, 96%; to `CN1CCCN(Cc2cccc(-c3ccc(CNC(=O)c4cccc(Cl)c4)c(F)c3)c2)CC1.O=C(O)C(F)(F)F`, 96%.
Still for that read-out and setting: with `COc1cc(Nc2ncc3c(C)nc(-c4cccc(Nc5ccc(CN6CCS(=O)(=O)CC6)cc5)c4)n3n2)cc(OC)c1OC` the figure was 90%; with `Cl.ON=C1CCc2cc(-c3[nH]c(-c4cccc(OCCNCc5ccc(F)cc5)c4)nc3-c3ccncc3)ccc21`, 89%.
On the same count and under the same terms, to `Clc1cc(Nc2ccnc3ccc(Br)cc23)ccc1Oc1ccc(Cl)c2ccccc12` belongs 99%.
As to `COc1ccc(CC2(CO)CCN(Cc3ccc(O)c(Cl)c3)CC2)cc1`, the Inhibition is 98%.
As for `CCCCCC(C)N/C(=N/c1ccccc1Br)Nc1ccc([N+](=O)[O-])cc1O` (stereo not given), the Inhibition was 99%.
Same read-out and setting: with `Cl.N#Cc1ccc2c(c1)CN(CCCCNC(=O)c1ccc(-c3ccccc3)cc1)CC2` the figure was 96%; with `O=C(NC1CCN(c2ncc(C(F)(F)F)cc2Cl)CC1)c1cccs1`, 84%.
On the same count and under the same terms, to `CCCNCc1ccc(-c2ccc(CN(Cc3ccc4c(c3)OCO4)C(=O)Cc3cccnc3)cc2)nc1.O=C(O)C(F)(F)F` belongs 94%.
The same measure, in the same setting: with `COc1cccc(NC(=O)c2ccc(NCCCN3CCC(C)CC3)c([N+](=O)[O-])c2)c1` the figure was 100%; with `Cc1cc(C=C(P(=O)(OC(C)C)OC(C)C)P(=O)(OC(C)C)OC(C)C)c2ccccc2c1O`, 85%; with `Cc1cccc(Cn2c(Cc3ccccc3)nnc2Sc2ccc([N+](=O)[O-])c(C#N)c2)c1`, 91%.
In turn, `O=C(Nc1cccc(CN2CCCN(Cc3ccc(O)cc3)CC2)c1)c1ccc2ccccc2c1.O=C(O)C(F)(F)F` came in with an Inhibition of 100%.
Still for that read-out and setting: with `Cc1ccccc1CCNC(=O)c1ccc(N2CCN(c3ccncc3)CC2)nc1.O=C(O)C(F)(F)F` the figure was 95%; with `CCNc1cc(C)nc(Nc2ccc(NC(=O)c3ccco3)cc2)n1`, 95%.

In another assay the test system is Plasmodium falciparum. The assay can be described thus: GSK_TCMDC: Inhibition of Plasmodium falciparum Dd2 in whole red blood cells, using parasite LDH activity as an index of growth. Test compounds present at 2uM. The class given is functional.
For `COc1ccc(CN(C)CCCOc2ccc(NC(=O)c3cccc4c(=O)c5cccc(C)c5[nH]c34)cc2)cc1OC`, the Inhibition came out at 62%.
Same read-out and setting: with `COc1ccc(C(=O)N2CCN(c3ccc([N+](=O)[O-])c(NC4CC4)c3)CC2)cc1Br` the figure was 68%; with `COc1ccc(-c2cc3nc4c(c(NCCCn5ccnc5)n3n2)CCCC4)cc1`, 74%; with `CCOc1ncccc1CN1CCC(N2CCc3cc(NC(=O)c4cc(C)on4)ccc32)C1` (stereo not given), 96%.
Compound `CC(=O)c1c[nH]c2ccc(/C=C/C(=O)NC3CCC(CCN4CCc5ccc(C#N)cc5CC4)CC3)cc12.Cl` (stereo not given) showed an Inhibition of 98%.
Still for that read-out and setting: with `COc1ccc(C(=O)Nc2ccc(-c3nc4cc(C)ccc4[nH]3)cc2)cc1OC` the figure was 38%; with `CCN(CC)CCN(Cc1ccc(-c2ccc(C(F)(F)F)cc2)cc1)C(=O)Cn1c(CCc2cc(F)cc(F)c2F)nc(=O)c2ccccc21.O=C(O)C(O)C(O)C(=O)O`, 77%.
On the same count and under the same terms, to `Cl.O=C(NCCCCN1CCC(O)(c2ccc(Cl)cc2)CC1)c1ccc(Br)cc1` belongs 48%; to `O=C(/C=C/c1ccc(Cl)c(Cl)c1)NCCC(CN1CCC(c2c[nH]c3ccccc23)CC1)c1ccccc1` (stereo not given), 42%; to `CCCOc1c(CCNCCCCNCCc2ccc3ccccc3c2OCCC)ccc2ccccc12.CS(=O)(=O)O`, 78%.
Still for that read-out and setting: with `Cc1noc(-c2ccc(O)cc2O)c1-c1ccc2c(c1)OCCCO2` the figure was 99%; with `O=C(c1cccc(-c2noc(C(F)(F)F)n2)c1)N1CCN(c2ccncc2)CC1`, 56%; with `NC1CCCN(Cc2cccc(-c3ccc(-c4nc5cc(F)ccc5[nH]4)cc3)c2)C1.O=C(O)C(F)(F)F` (stereo not given), 99%.
As for `CC(C)(C)c1ccc(CN2CCC(CNC(=O)c3cc(-c4ccccc4F)cs3)C2)cc1.O=C(O)C(F)(F)F` (stereo not given), the Inhibition is reported as 98%.
On the same count and under the same terms, with `COc1cccc(NC(=O)Cn2c(C)c(C#N)c3ccccc32)c1` the figure was 100%; with `Cc1ccc2nc(-c3ccc(C(=O)NC4CCN(Cc5ccccc5)CC4)cc3)[nH]c2c1C`, 46%; with `O=C(c1cc2cccc([N+](=O)[O-])c2[nH]1)N1CCC(CCN2CCC(c3c[nH]c4ccccc34)CC2)CC1`, 24%.
The same measure, in the same setting: with `Cc1cc(Nc2ccc(Cl)cc2)n2nc(C(F)(F)F)nc2n1` the figure was 95%; with `CC1CN(CC(O)Cn2c3ccc(Br)cc3c3cc(Br)ccc32)CC(C)O1` (stereo not given), 100%.
The same measure, in the same setting: to `Cc1cc(O)c(CNC2CCCCC2)cc1C.Cl` belongs 95%.
`O=C(Nc1cccc(CN2CCN(C(=O)c3cccc(F)c3)CC2)c1)c1ccco1.O=C(O)C(F)(F)F` showed an Inhibition of 55%.
On the same count and under the same terms, with `Oc1ccc(CCNc2nc(N/N=C/c3ccc(Cl)cc3)nc(N3CCNCC3)n2)cc1` the figure was 68%; with `Cc1cc(N2CCN(CC3CCN(C)CC3)CC2)nc(Nc2ccc(Cl)cc2)n1`, 89%; with `Cl.c1ccc(Oc2ccc(Nc3ccnc4c(-c5ccccn5)cccc34)cc2)cc1`, 58%.
Same read-out and setting: to `COCc1nc(-c2ccccc2)nc(N2CCN(C(=O)NC(C)C)CC2)c1Cc1ccccc1F` belongs 94%; to `CN1CCCN(Cc2cccc(-c3ccc(CNC(=O)c4cccc(Cl)c4)c(F)c3)c2)CC1.O=C(O)C(F)(F)F`, 38%; to `COc1cc(Nc2ncc3c(C)nc(-c4cccc(Nc5ccc(CN6CCS(=O)(=O)CC6)cc5)c4)n3n2)cc(OC)c1OC`, 79%.
Same read-out and setting: with `Cl.ON=C1CCc2cc(-c3[nH]c(-c4cccc(OCCNCc5ccc(F)cc5)c4)nc3-c3ccncc3)ccc21` the figure was 69%; with `Clc1cc(Nc2ccnc3ccc(Br)cc23)ccc1Oc1ccc(Cl)c2ccccc12`, 86%; with `COc1ccc(CC2(CO)CCN(Cc3ccc(O)c(Cl)c3)CC2)cc1`, 14%.
The compound `CCCCCC(C)N/C(=N/c1ccccc1Br)Nc1ccc([N+](=O)[O-])cc1O` (stereo not given) came in with an Inhibition of 98%.
Same read-out and setting: to `Cl.N#Cc1ccc2c(c1)CN(CCCCNC(=O)c1ccc(-c3ccccc3)cc1)CC2` belongs 10%; to `O=C(NC1CCN(c2ncc(C(F)(F)F)cc2Cl)CC1)c1cccs1`, 65%.
The same measure, in the same setting: with `CCCNCc1ccc(-c2ccc(CN(Cc3ccc4c(c3)OCO4)C(=O)Cc3cccnc3)cc2)nc1.O=C(O)C(F)(F)F` the figure was 53%.
The same measure, in the same setting: with `COc1cccc(NC(=O)c2ccc(NCCCN3CCC(C)CC3)c([N+](=O)[O-])c2)c1` the figure was 46%.
`Cc1cc(C=C(P(=O)(OC(C)C)OC(C)C)P(=O)(OC(C)C)OC(C)C)c2ccccc2c1O`: the Inhibition worked out at 54%.
Still for that read-out and setting: to `Cc1cccc(Cn2c(Cc3ccccc3)nnc2Sc2ccc([N+](=O)[O-])c(C#N)c2)c1` belongs 3%; to `O=C(Nc1cccc(CN2CCCN(Cc3ccc(O)cc3)CC2)c1)c1ccc2ccccc2c1.O=C(O)C(F)(F)F`, 78%; to `Cc1ccccc1CCNC(=O)c1ccc(N2CCN(c3ccncc3)CC2)nc1.O=C(O)C(F)(F)F`, 20%.
The same measure, in the same setting: to `CCNc1cc(C)nc(Nc2ccc(NC(=O)c3ccco3)cc2)n1` belongs 32%.
